An excerpt weighted towards active compounds, which were near 12% of everything screened.
USP8 block: inhibitors of human USP8 deubiquitinase; P40818; purified USP8, Ub-rhodamine cleavage fluorescence, 30 min; inhibition, % at 20 µM; 47,000 tested, 4.2% active; AID 1645853
USP30 block: blocks human USP30 ubiquitin-rhodamine cleavage; Q70CQ3; AID 1645860; 47,000 tested, 5.3% active; inhibition, % at 25 µM; purified USP30, Ub-rhodamine cleavage fluorescence
USP17 block: human USP17-like deubiquitinase inhibition; A8MUK1; purified USP17, Ub-rhodamine cleavage fluorescence, 3 h; inhibition, % at 50 µM; 47,000 tested, 6.5% active; AID 1645855
Target sequence (A8MUK1 whole entry, looked up): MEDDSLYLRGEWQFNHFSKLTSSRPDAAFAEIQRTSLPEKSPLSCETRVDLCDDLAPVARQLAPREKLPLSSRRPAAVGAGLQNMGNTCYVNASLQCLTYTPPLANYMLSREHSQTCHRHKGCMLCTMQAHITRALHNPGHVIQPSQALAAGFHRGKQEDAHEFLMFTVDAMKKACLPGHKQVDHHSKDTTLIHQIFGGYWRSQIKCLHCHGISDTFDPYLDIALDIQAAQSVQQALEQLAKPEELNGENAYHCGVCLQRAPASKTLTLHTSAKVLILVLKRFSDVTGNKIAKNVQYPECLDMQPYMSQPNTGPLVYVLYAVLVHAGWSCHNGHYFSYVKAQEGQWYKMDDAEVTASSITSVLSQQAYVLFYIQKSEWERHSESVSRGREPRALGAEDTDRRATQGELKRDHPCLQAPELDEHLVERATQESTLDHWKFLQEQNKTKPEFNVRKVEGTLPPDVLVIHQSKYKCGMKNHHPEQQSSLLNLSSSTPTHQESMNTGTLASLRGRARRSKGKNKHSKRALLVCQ
A number is an active result; – = inactive; · = no result shown. Rule as the data show it: active = inhibition above about 30%; inactive = the rest.

SMILES	USP8 block	USP30 block	USP17 block
O=C(c1ccc2cc[nH]c2c1)N1CCCC(c2n[nH]c(C3CC3)n2)C1 (stereo unspecified)	–	–	–
CC1CCC2C(C)(C)C(O)CCC2(C)C12Cc1c(cc3c(c1O)CN(CCCCC(=O)O)C3=O)O2 (stereo unspecified)	–	–	49
CCCN1C(=O)CCc2cc(NC(=O)c3ccccc3)ccc21	–	–	–
CCOC(=O)c1sc2nc(C)nc(Oc3cccnc3)c2c1C	–	–	–
Cc1nc(NCc2ccco2)nc2c1COCC21CCN(C(=O)CCC(C)C)C1 (stereo unspecified)	–	–	–
CCn1c(=O)[nH]c2c(C(N)=O)nc(-c3ccccn3)nc21	–	–	·
O=C(CSc1nc2ccsc2c(=O)n1Cc1ccccc1)Nc1ccccc1C(F)(F)F	–	·	55.1
Cc1ccc(C)c(Nc2cc(C)nc3nc(-c4ccco4)nn23)c1	–	–	58
O=C(O)CCn1cnc2c(-c3ccccc3)noc2c1=O	–	–	–
Cc1sc(NC(=O)c2ccccc2)c(C(c2cccnc2)N2CCC(C)CC2)c1C (stereo unspecified)	–	–	–
O=C(CS(=O)(=O)c1cn(CC(=O)N2CCCC2)c2ccccc12)Nc1ccccc1C(F)(F)F	–	–	–
CSc1ccc(CN(C)C(=O)c2cccc3cccnc23)cc1	–	–	–
Cc1ccc(NC(=O)Cc2nnc3ccc(-c4nc(C)no4)cn23)c(C)c1	–	–	–
COc1ccc(-c2nc3ccc(C)cn3c2NC2CCCC2)cc1	–	–	–
O=C(O)CCC(=O)N1CCc2nc3ccccc3n2C(Cc2ccccc2)C1 (stereo unspecified)	–	–	–
COc1cc(C(=O)Oc2ccc3ccc(=O)oc3c2)cc(OC)c1OC	–	45	–
Cc1noc(-c2ccc3nnc(CC(=O)Nc4ccc(F)c(C)c4)n3c2)n1	–	–	–
CC1c2ncc(CNC(=O)C3CC3)n2CCN1c1ccccn1 (stereo unspecified)	–	–	·
Cc1ccc(-c2cc(-c3ccc4c(c3)OCO4)c(C#N)c(N)n2)cc1C	–	–	–
O=C(Nc1ccccc1)c1nc2c(s1)CCN(C(=O)c1ccccc1)CC2	–	–	–
Cn1c(CCC(=O)Nc2ccc3c(c2)CCC3)nc2cc(S(=O)(=O)N3CCOCC3)ccc21	–	32.6	47.7
COc1c(O)c2c(=O)cc(OC)c3c4c(OC)cc(=O)c5c6c(c7c(c(c1[C@@H](C(C)O)[C@@H]7C(C)O)c23)c54)OCO6 (stereo partly specified)	–	–	–
O=C(Nc1cc(F)ccc1F)c1ccn(COc2ccc(F)c(Cl)c2)n1	–	70	46
CN=C(N)NCCC[C@H](N)C(=O)O	–	31	–
CO/C=C(/C(=O)OC)[C@@H](C)[C@@H](/C=C/c1ccc(OC)cc1)OC	–	–	–
SMILES	USP8 block	USP30 block	USP17 block
Cc1cc(-c2cncnc2-c2ccc(CNC(=O)Cc3ccc(N(C)C)cc3)cc2)on1	–	–	–
CC(C)c1cc(C2CCCN2S(=O)(=O)c2ccc3c(c2)OCCO3)no1 (stereo unspecified)	–	–	–
O=C(COc1ccc(Cl)cc1)N1CCc2cc3ccccc3nc21	–	–	65.5
CCN(Cc1ccccc1)S(=O)(=O)c1ccc(C(=O)Nc2ccc(S(N)(=O)=O)cc2)cc1	–	–	32.6
CC(C)n1nccc1-c1cnc(CC2CCN(S(C)(=O)=O)CC2)cn1	–	31	–
O=C(O)CNC(=O)c1cnc2n1CC(c1cccc(C(F)(F)F)c1)CC2 (stereo unspecified)	–	–	–
Cc1cc(NCC2CCCO2)n2nc(-c3cccc(Cl)c3)c(C)c2n1 (stereo unspecified)	–	–	–
CC(C)(C)c1ccc(C(=O)Nc2ccc(Cn3cncn3)cc2)cc1	–	–	–
CN1[C@@H](CCC(=O)NCc2ccc(F)cc2)CNC(=O)[C@@H]2[C@H]1CCN2Cc1ccccn1	–	–	–
Cc1ccc(-c2cc(C(=O)Nc3cc(C)ccc3C)[nH]n2)c(O)c1	–	–	34
COc1cc2c(cc1OC)CN(c1ncnc3scc(-c4ccccc4)c13)CC2	37	–	–
COc1ccc(-c2nc(CNS(=O)(=O)c3ccc(OC)c(C)c3)cs2)cc1	–	–	38
CC(C)CN1Cc2c(C(=O)N3CC=CC3)ncn2-c2ccccc2S1(=O)=O	–	–	–
Cc1cc(C)cc(-n2ccn3c(CCC(=O)NCc4cccnc4)nnc3c2=O)c1	–	–	–
CCOc1cccc(-c2noc(-c3nn(-c4cccc(C)c4)ccc3=O)n2)c1	87.9	–	–
Nc1nc(N2CCOCC2)ncc1C(=O)NCc1ccccc1F	–	–	–
CC(CC(=O)Nc1ccc(F)cc1)CC(=O)Nc1ccc(C(C)C)cc1 (stereo unspecified)	–	–	–
C[C@@H]1CC[C@H]2C(CN3CCN(c4ccccc4F)CC3)C(=O)O[C@]23[C@H]1CC[C@@]1(C)O[C@@H]31 (stereo partly specified)	–	–	–

Bioassay records (PubChem)
